Most compounds without a hit are left out; they make up all but 3.7% or so of the library.
Autofluor counter = compound fluorescence in toxin protease inhibitor counterscreen; compound autofluorescence counterscreen, microsphere flow cytometry; active compounds read high; fluorescence intensity (test concentration not listed); 360,000 tested, 3.1% active; AID 624483; in the data active = fluorescence intensity above about 16000; inconclusive = no clear call, values can overlap the other calls
Anthrax LF prot = Bacillus anthracis LF protease inhibitors, primary screen, biochemical, multiplex microsphere, MLPCN library; Lethal factor (Bacillus anthracis), P15917; multiplex microsphere protease cleavage assay; inhibition, % at 10 µM; 360,000 tested, 0.12% active
BJeLR viability = MLPCN primary cell-based screen for lethality selective to Ras in HRASV12 cells; inhibition, % (no concentration beside the values); BJeLR (HRASV12) viability, CellTiter-Glo ATP luminescence, 48 h; 300,000 tested, 0.17% active; in the data active = inhibition above about 50%; inconclusive = no clear call, values can overlap the other calls
Vc quorum ag = inducers of Vibrio cholerae quorum light production without autoinducers, primary screen, BH1578 luxS cqsA deficient, single point | V. cholerae BH1578 lux reporter, luminescence, 6 h | activation, % at 18.7 µM | 350,000 tested, 0.16% active; in the data active = activation mostly above about 9.7%, no sharp cut-off; inconclusive = no clear call, values can overlap the other calls; inactive = mostly below about 3.7%
BoNT F protease = BoNT/F light chain protease inhibitors, primary screen, biochemical, flow cytometry, MLPCN library; Botulinum neurotoxin type F light chain protease (Clostridium botulinum); inhibition, % at 10 µM; 360,000 tested, 0.22% active; Multiplex microsphere protease cleavage assay; AID 588497, 2011; in the data active = inhibition above about 35%, passing the limit was not always enough; inconclusive = no clear call, values can overlap the other calls
BoNT A protease = BoNT/A light chain protease inhibitors, primary screen, biochemical, flow cytometry, MLPCN library | AID 588499, 2011 | 360,000 tested, 0.17% active | inhibition, % at 10 µM | multiplex microsphere protease substrate cleavage | Botulinum neurotoxin type A light chain protease (Clostridium botulinum A str. ATCC 3502)
A number is an active result; - = inactive; ? = inconclusive; . = not tested or not shown. Rule as the data show it, unless noted: active = inhibition above about 30%; inconclusive = no clear call, values can overlap the other calls; inactive = below that.

SMILES	Autofluor counter	Anthrax LF prot	BJeLR viability	Vc quorum ag	BoNT F protease	BoNT A protease
COc1ccccc1-n1c([S-])c(C(=O)Nc2ccccc2C(F)(F)F)[n+]2ccc(C(=O)NCCO)cc12	-	-	-	-	-	36.5
Cc1nc(C(=O)Nc2cccc(Cl)c2)nn1-c1cc(OC(C)C)c(Cl)cc1Cl	23251	-	-	-	-	?
CCN(CC)C(=O)C1CCCN(Cc2ccc3c(c2)OCO3)C1 (configuration not stated)	-	-	-	.	-	-
O=C(CNS(=O)(=O)c1ccccc1)Nc1ccccc1Br	-	-	-	-	-	-
O=C1C2C3C=CC(C3)C2C(=O)N1c1n[nH]c(-c2ccccc2)n1 (configuration not stated)	23080	-	-	-	-	-
CCC(C)COC(=O)C(C#N)c1nc2ccccc2nc1N1CCCCC1 (configuration not stated)	21493	-	-	-	-	?
Cc1ccccc1-c1nc(CN2CCC(C(=O)NCc3ccco3)CC2)c(C)o1	21224	-	-	-	-	-
CCc1nc2c(OCc3cc(Cl)cc(Cl)c3)cccn2c1N(C)C(=O)c1cccc(OC)c1	-	-	.	-	-	-
Cc1ccc(S(=O)(=O)N2CCCC(C(=O)NCCc3ccc(Cl)cc3)C2)cc1 (configuration not stated)	-	-	.	-	-	-
Cc1ccc(-c2csc(C(O)c3ccccc3)n2)cc1C (configuration not stated)	-	-	.	-	-	-
COc1ccc(C)cc1NC(=O)c1ccc(N(C)S(C)(=O)=O)cc1	-	-	-	-	-	-
COc1ccc(CN=C2NN=C(c3ccc(Cl)cc3)CS2)cc1	-	-	-	-	-	-
CCN1/C(=N\N)c2cccc3cccc1c23	-	-	-	-	-	39
O=C(c1nc2ccc(Cl)cn2c1CN1CCC[C@H]1CO)N1CCc2ccccc2C1	-	-	.	-	-	-
CCOC(=O)c1cc2c(c(CSc3nc4ccccc4c(=O)n3Cc3ccco3)c1)OCOC2	20266	-	.	-	-	-
N#Cc1ccc(COC(=O)c2ccc3c(=O)[nH]c(CN4CCOCC4)nc3c2)cc1	23349	-	-	-	-	-
CC(=O)c1ccc(NC(=O)C2CC(=O)N(Cc3ccccc3)C2)cc1 (configuration not stated)	17232	-	-	-	-	-
Cc1cc(C)n(-c2nc(NCCN(C)C)c3c4c(sc3n2)COC(C)(C)C4)n1	-	?	-	-	-	-
O=C(Nc1ccc2c(c1)OCO2)c1cnc2n(c1=O)CCS2	22821	-	-	-	-	-
CCc1ccc(/C=C2\SC(=S)N(CCCC(=O)NCCCN3CCOCC3)C2=O)cc1	-	-	.	-	-	-
COC(=O)c1cn(C)c2ccc(S(=O)(=O)N3CCOCC3)cc2c1=O	-	-	-	-	-	-
COc1ccc(CN(C)C(=O)/C=C/[C@H]2O[C@@H](n3cnc4c(N)ncnc43)[C@H](O)[C@@H]2O)cc1OC	-	-	.	.	-	-
O=C(NC(c1ccccc1)c1ccc2ccccc2n1)C1CCN(Cc2ccc(Cl)c(Cl)c2)CC1 (configuration not stated)	-	-	.	-	-	-
C/C(Cn1cnc([N+](=O)[O-])n1)=N\NC(=O)c1cccc(F)c1	-	-	-	-	36	-
CN(C(=O)CN1CCN(c2cc(-c3ccc(-c4ccccc4)cc3)ncn2)CC1)c1ccccc1	-	-	.	-	-	-
SMILES	Autofluor counter	Anthrax LF prot	BJeLR viability	Vc quorum ag	BoNT F protease	BoNT A protease
O=C(c1ccc(F)cc1)c1cc2ccccc2o1	24066	-	-	-	-	-
CC(=O)Nc1ccc(S(=O)(=O)c2ccnc3cc(Cl)ccc23)cc1	-	-	.	-	-	-
Cc1ccccc1OC(=O)C1C(c2ccccc2)C(C(=O)O)C1c1ccccc1 (configuration not stated)	20251	-	-	-	-	-
Cc1ccc(S(=O)(=O)NCCNC(=O)N2CCOCC2)cc1	21580	-	-	-	-	-
CCN(CC)C(=O)C1=C(C)N(Cc2ccc(C(C)(C)C)cc2)C(=O)C(CC(=O)NCc2cccs2)C1 (configuration not stated)	-	-	.	-	-	-
CN(C)C(CNc1ncnc2sccc12)c1cccs1 (configuration not stated)	-	-	-	-	-	-
CC1(C(=O)N2Cc3ccccc3C2)CCN1C(=O)Cc1ccccc1 (configuration not stated)	-	-	.	-	-	-
CCCCC1CCC(C(=O)NCc2ccc3c(c2)OCO3)CC1 (configuration not stated)	23610	-	-	-	-	-
CCCCN1C(=O)C(CC(=O)NCCCN(C)C)CC(C(=O)N(C)C)=C1C (configuration not stated)	-	-	.	-	-	-
COc1ccc(Oc2ccc(N/C=C3\CCCC3=O)cc2)cc1	-	-	-	-	-	-
N#Cc1cccc(C(c2nnnn2C2CCCC2)N2CCC(Cc3ccccc3)CC2)c1 (configuration not stated)	-	-	-	-	-	-
CC(=O)c1c(C(C)=O)c(C)n(-c2ccc(C(=O)O)cc2)c1C	-	-	-	-	-	-
COC(=O)c1ccc2nc(C)c(C)nc2c1	20620	-	-	-	-	?
CN(CC(=O)Nc1ccccc1C(=O)N1CCCC1)S(=O)(=O)c1ccc(Cl)cc1	24313	-	-	-	-	-
CN(C)c1ccnc(SCc2ccccc2Cl)c1C#N	22367	-	-	-	-	-
C=CCSc1nc(N)c(C#N)c(-c2ccccc2)c1C#N	21076	-	-	-	-	-
O=C(c1ccc(Br)o1)N(Cc1ccccc1)c1ccccn1	19550	-	-	-	-	?
CCn1c(COc2ccc(=O)n(-c3ccccc3)n2)nnc1SCc1ccccc1	21225	-	-	-	-	-
O=C(COC(=O)c1ccccc1Br)Nc1ccc(F)cc1	-	-	-	-	-	-
Cc1cccc(NS(=O)(=O)c2ccc(-c3cnc(C4CC4)o3)cc2)c1C	-	-	53	-	-	-
CC(C)n1c(=O)c2ccccc2n1S(C)(=O)=O	-	-	.	.	-	-
Cc1ccc2cc(C#N)c(N3CCCN(C(=O)C4CCCO4)CC3)nc2c1C (configuration not stated)	16171	-	-	-	-	-
COc1ccccc1COCC(O)CNCC1(N2CCCCC2)CCCCC1 (configuration not stated)	22309	-	-	-	-	-
FC(F)(F)c1ccc(/C=N/N2CCN(Cc3cccc4ccccc34)CC2)cc1	17471	-	-	-	-	-
COc1ccc(CCNC(=O)C2CCN(Cc3nc(-c4ccccc4F)oc3C)CC2)cc1OC	-	-	-	-	-	-
CC(C)c1ccc2c(c1)CC[C@H]1[C@](C)(CN)CCC[C@]21C	-	-	.	-	-	-

Bioassay records from PubChem BioAssay.
